# Experimental data published in publication PMC11006913.
# How the values were obtained:
# Assay in all cases: PBM; 200 nM protein, PBS
# Details in all cases: dsDNA, one strand shown
# [1] = molecular target: VAX1 (Homo sapiens, UniProt Q5SQQ9 86-172)
# [2] = molecular target: VAX1 (Homo sapiens, UniProt Q5SQQ9 86-172, T142I)
# [3] = molecular target: VAX1 (Homo sapiens, UniProt Q5SQQ9 86-172, K157R)
# [4] = molecular target: HOXD13 (Homo sapiens, UniProt P35453 263-343, T313A)
# [5] = molecular target: NKX3-2 (Homo sapiens, UniProt P78367 192-278, P234S)
# [6] = molecular target: NKX3-2 (Homo sapiens, UniProt P78367 192-278)
# [7] = molecular target: T1, NKX2-6 (Homo sapiens, UniProt A6NCS4 118-204, F151L)
# T1 sequence: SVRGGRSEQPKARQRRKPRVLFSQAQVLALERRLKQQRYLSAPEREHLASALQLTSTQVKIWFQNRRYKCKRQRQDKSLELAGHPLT
# [8] = molecular target: HOXC9 (Homo sapiens, UniProt P31274 178-260, R222W)
# [9] = molecular target: HESX1 (Homo sapiens, UniProt Q9UBX0 95-180, F115L)
# [10] = molecular target: T2, PAX4 (Homo sapiens, UniProt O43316 9-242, R227W)
# T2 sequence: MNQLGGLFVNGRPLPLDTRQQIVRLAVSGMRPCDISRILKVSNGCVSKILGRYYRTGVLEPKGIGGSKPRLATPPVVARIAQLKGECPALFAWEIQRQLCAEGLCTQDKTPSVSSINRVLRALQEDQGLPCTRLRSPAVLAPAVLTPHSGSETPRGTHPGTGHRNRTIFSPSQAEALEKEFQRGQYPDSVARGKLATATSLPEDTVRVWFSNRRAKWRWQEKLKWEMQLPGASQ
# VAX1 (Homo sapiens, UniProt Q5SQQ9 86-172, T142I), sequence (Q5SQQ9 86-172 T142I): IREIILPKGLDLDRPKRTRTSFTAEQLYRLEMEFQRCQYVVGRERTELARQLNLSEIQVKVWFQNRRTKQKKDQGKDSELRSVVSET
# NKX3-2 (Homo sapiens, UniProt P78367 192-278, P234S), sequence (P78367 192-278 P234S): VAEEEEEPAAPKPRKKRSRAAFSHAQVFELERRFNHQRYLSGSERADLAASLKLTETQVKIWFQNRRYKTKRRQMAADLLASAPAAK
# NKX3-2 (Homo sapiens, UniProt P78367 192-278), sequence (P78367 192-278): as the sequence (P78367 192-278 P234S) above, with S43P counted along it
# VAX1 (Homo sapiens, UniProt Q5SQQ9 86-172, K157R), sequence (Q5SQQ9 86-172 K157R): as the sequence (Q5SQQ9 86-172 T142I) above, with I57T, K72R counted along it
# VAX1 (Homo sapiens, UniProt Q5SQQ9 86-172), sequence (Q5SQQ9 86-172): as the sequence (Q5SQQ9 86-172 T142I) above, with I57T counted along it
# HOXC9, sequence (P31274 178-260 R222W): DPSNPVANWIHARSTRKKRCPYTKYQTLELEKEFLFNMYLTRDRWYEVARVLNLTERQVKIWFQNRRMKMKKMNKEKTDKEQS
# HOXD13, sequence (P35453 263-343 T313A): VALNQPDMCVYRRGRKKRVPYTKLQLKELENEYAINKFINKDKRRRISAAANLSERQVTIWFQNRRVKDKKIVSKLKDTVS
# HESX1, sequence (Q9UBX0 95-180 F115L): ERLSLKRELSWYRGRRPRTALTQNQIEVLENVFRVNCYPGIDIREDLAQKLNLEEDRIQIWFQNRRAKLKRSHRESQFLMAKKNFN
sequence,measurement,setting,value
CGCTAGCG,binding signal,[1],"7.32 upbm affinity estimate (log intensity, higher = more binding, comparable within an allelic series)"
same,binding signal,[2],"7.37 upbm affinity estimate (log intensity, higher = more binding, comparable within an allelic series)"
same,binding signal,[3],"7.28 upbm affinity estimate (log intensity, higher = more binding, comparable within an allelic series)"
GGCTAAAC,binding signal,[1],"9.05 upbm affinity estimate (log intensity, higher = more binding, comparable within an allelic series)"
same,binding signal,[3],"8.95 upbm affinity estimate (log intensity, higher = more binding, comparable within an allelic series)"
GCTCAGCC,binding signal,[1],"6.9 upbm affinity estimate (log intensity, higher = more binding, comparable within an allelic series)"
same,binding signal,[2],"6.99 upbm affinity estimate (log intensity, higher = more binding, comparable within an allelic series)"
same,binding signal,[3],"6.88 upbm affinity estimate (log intensity, higher = more binding, comparable within an allelic series)"
AGGCGGGA,binding signal,[1],"6.99 upbm affinity estimate (log intensity, higher = more binding, comparable within an allelic series)"
same,binding signal,[2],"7.2 upbm affinity estimate (log intensity, higher = more binding, comparable within an allelic series)"
same,binding signal,[3],"7.24 upbm affinity estimate (log intensity, higher = more binding, comparable within an allelic series)"
ACGCATAA,binding signal,[1],"9.35 upbm affinity estimate (log intensity, higher = more binding, comparable within an allelic series)"
same,binding signal,[2],"8.83 upbm affinity estimate (log intensity, higher = more binding, comparable within an allelic series)"
same,binding signal,[3],"8.87 upbm affinity estimate (log intensity, higher = more binding, comparable within an allelic series)"
GTCCCTAA,binding signal,[1],"9.58 upbm affinity estimate (log intensity, higher = more binding, comparable within an allelic series)"
same,binding signal,[2],"9.36 upbm affinity estimate (log intensity, higher = more binding, comparable within an allelic series)"
same,binding signal,[3],"9.3 upbm affinity estimate (log intensity, higher = more binding, comparable within an allelic series)"
CGGCAAGA,binding signal,[1],"7.12 upbm affinity estimate (log intensity, higher = more binding, comparable within an allelic series)"
same,binding signal,[2],"7.22 upbm affinity estimate (log intensity, higher = more binding, comparable within an allelic series)"
same,binding signal,[3],"7.11 upbm affinity estimate (log intensity, higher = more binding, comparable within an allelic series)"
AAGGTCAT,binding signal,[1],"9.64 upbm affinity estimate (log intensity, higher = more binding, comparable within an allelic series)"
same,binding signal,[2],"9.26 upbm affinity estimate (log intensity, higher = more binding, comparable within an allelic series)"
same,binding signal,[3],"9.4 upbm affinity estimate (log intensity, higher = more binding, comparable within an allelic series)"
AGGGTCAG,binding signal,[1],"7.22 upbm affinity estimate (log intensity, higher = more binding, comparable within an allelic series)"
same,binding signal,[2],"7.35 upbm affinity estimate (log intensity, higher = more binding, comparable within an allelic series)"
same,binding signal,[3],"7.25 upbm affinity estimate (log intensity, higher = more binding, comparable within an allelic series)"
CCGGCAGC,binding signal,[1],"7.15 upbm affinity estimate (log intensity, higher = more binding, comparable within an allelic series)"
same,binding signal,[2],"7.15 upbm affinity estimate (log intensity, higher = more binding, comparable within an allelic series)"
same,binding signal,[3],"7.17 upbm affinity estimate (log intensity, higher = more binding, comparable within an allelic series)"
GCATATGA,binding signal,[1],"8.94 upbm affinity estimate (log intensity, higher = more binding, comparable within an allelic series)"
same,binding signal,[2],"8.6 upbm affinity estimate (log intensity, higher = more binding, comparable within an allelic series)"
same,binding signal,[3],"8.79 upbm affinity estimate (log intensity, higher = more binding, comparable within an allelic series)"
GAGAATCC,binding signal,[1],"6.95 upbm affinity estimate (log intensity, higher = more binding, comparable within an allelic series)"
same,binding signal,[2],"7.22 upbm affinity estimate (log intensity, higher = more binding, comparable within an allelic series)"
same,binding signal,[3],"7.13 upbm affinity estimate (log intensity, higher = more binding, comparable within an allelic series)"
GGTATACC,binding signal,[1],"7.63 upbm affinity estimate (log intensity, higher = more binding, comparable within an allelic series)"
same,binding signal,[2],"7.37 upbm affinity estimate (log intensity, higher = more binding, comparable within an allelic series)"
same,binding signal,[3],"7.24 upbm affinity estimate (log intensity, higher = more binding, comparable within an allelic series)"
ATCGTTCA,binding signal,[1],"9.46 upbm affinity estimate (log intensity, higher = more binding, comparable within an allelic series)"
same,binding signal,[2],"9.08 upbm affinity estimate (log intensity, higher = more binding, comparable within an allelic series)"
same,binding signal,[3],"9.31 upbm affinity estimate (log intensity, higher = more binding, comparable within an allelic series)"
CGCCGCTC,binding signal,[1],"7.19 upbm affinity estimate (log intensity, higher = more binding, comparable within an allelic series)"
same,binding signal,[2],"7.18 upbm affinity estimate (log intensity, higher = more binding, comparable within an allelic series)"
same,binding signal,[3],"7.31 upbm affinity estimate (log intensity, higher = more binding, comparable within an allelic series)"
AGATGAGC,binding signal,[1],"8.9 upbm affinity estimate (log intensity, higher = more binding, comparable within an allelic series)"
same,binding signal,[3],"8.88 upbm affinity estimate (log intensity, higher = more binding, comparable within an allelic series)"
CGGGGGAC,binding signal,[1],"7.24 upbm affinity estimate (log intensity, higher = more binding, comparable within an allelic series)"
same,binding signal,[2],"7.14 upbm affinity estimate (log intensity, higher = more binding, comparable within an allelic series)"
same,binding signal,[3],"6.94 upbm affinity estimate (log intensity, higher = more binding, comparable within an allelic series)"
CATTACGC,binding signal,[1],"11.1 upbm affinity estimate (log intensity, higher = more binding, comparable within an allelic series)"
same,binding signal,[2],"10.6 upbm affinity estimate (log intensity, higher = more binding, comparable within an allelic series)"
same,binding signal,[3],"10.7 upbm affinity estimate (log intensity, higher = more binding, comparable within an allelic series)"
CTGTAAAA,binding signal,[4],"11.6 upbm affinity estimate (log intensity, higher = more binding, comparable within an allelic series)"
AAGTGCCG,binding signal,[5],"12.5 upbm affinity estimate (log intensity, higher = more binding, comparable within an allelic series)"
same,binding signal,[6],"12.6 upbm affinity estimate (log intensity, higher = more binding, comparable within an allelic series)"
AAGTGCTA,binding signal,[7],"10.6 upbm affinity estimate (log intensity, higher = more binding, comparable within an allelic series)"
AAGTGTCT,binding signal,[7],"10.6 upbm affinity estimate (log intensity, higher = more binding, comparable within an allelic series)"
CGTTAACG,binding signal,[5],"10.4 upbm affinity estimate (log intensity, higher = more binding, comparable within an allelic series)"
same,binding signal,[6],"10.5 upbm affinity estimate (log intensity, higher = more binding, comparable within an allelic series)"
ATAAAATC,binding signal,[8],"11.1 upbm affinity estimate (log intensity, higher = more binding, comparable within an allelic series)"
CGGTTGAC,binding signal,[5],"10.5 upbm affinity estimate (log intensity, higher = more binding, comparable within an allelic series)"
same,binding signal,[6],"10.5 upbm affinity estimate (log intensity, higher = more binding, comparable within an allelic series)"
AGTGGTCC,binding signal,[5],"11.9 upbm affinity estimate (log intensity, higher = more binding, comparable within an allelic series)"
same,binding signal,[6],"11.9 upbm affinity estimate (log intensity, higher = more binding, comparable within an allelic series)"
CCTAAGTA,binding signal,[5],"12.1 upbm affinity estimate (log intensity, higher = more binding, comparable within an allelic series)"
same,binding signal,[6],"12.1 upbm affinity estimate (log intensity, higher = more binding, comparable within an allelic series)"
CGAAGTGC,binding signal,[5],"12.5 upbm affinity estimate (log intensity, higher = more binding, comparable within an allelic series)"
CAAGGGTC,binding signal,[5],"11.7 upbm affinity estimate (log intensity, higher = more binding, comparable within an allelic series)"
same,binding signal,[6],"11.8 upbm affinity estimate (log intensity, higher = more binding, comparable within an allelic series)"
ACGGGACG,binding signal,[5],"10.4 upbm affinity estimate (log intensity, higher = more binding, comparable within an allelic series)"
same,binding signal,[6],"10.4 upbm affinity estimate (log intensity, higher = more binding, comparable within an allelic series)"
AAATTATT,binding signal,[9],"7.73 upbm affinity estimate (log intensity, higher = more binding, comparable within an allelic series)"
ATTATTAG,binding signal,[10],"10.9 upbm affinity estimate (log intensity, higher = more binding, comparable within an allelic series)"
AAGTGTTC,binding signal,[7],"10.8 upbm affinity estimate (log intensity, higher = more binding, comparable within an allelic series)"
AACACTTG,binding signal,[7],"10.8 upbm affinity estimate (log intensity, higher = more binding, comparable within an allelic series)"
ACTTAAGG,binding signal,[7],"10.6 upbm affinity estimate (log intensity, higher = more binding, comparable within an allelic series)"
CGGTGAGC,binding signal,[5],"10.6 upbm affinity estimate (log intensity, higher = more binding, comparable within an allelic series)"
same,binding signal,[6],"10.7 upbm affinity estimate (log intensity, higher = more binding, comparable within an allelic series)"
ATAAAAAA,binding signal,[8],"11.1 upbm affinity estimate (log intensity, higher = more binding, comparable within an allelic series)"
CCTCTTAC,binding signal,[5],"12.1 upbm affinity estimate (log intensity, higher = more binding, comparable within an allelic series)"
same,binding signal,[6],"12.2 upbm affinity estimate (log intensity, higher = more binding, comparable within an allelic series)"
